Bioassay records as filed in PubChem.
The sample as a whole holds a higher share of hits than the screen did.
Shiga toxin inh = blocks Shiga toxin action in Vero cells. inhibition, % at 38.7 µM. 9.2% of 290,000 active. AID 2315. Vero cells, Shiga toxin protein synthesis inhibition reporter; in the data active = inhibition mostly above about 28%, no sharp cut-off; inactive = mostly below about 43%
Tb PYK inh = inhibitors of Trypanosoma brucei pyruvate kinase. AID 624173. Potency, µM (highest dose often 76.8 µM), usual class: inhibitors. TbPYK enzyme, Kinase-Glo Plus ATP luminescence, 45 min. 0.12% of 410,000 active; also: nearly all actives have a fitted effect of over 50% in size
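T. brucei PYK with substrate was exposed to pin-transferred compounds across a concentration series, then started with 130 uM ADP (final). After 45 min at room temperature, Kinase-Glo Plus luminescence was read, normalized and curve-fitted.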
LmPK inhibitor = inhibitors of Leishmania mexicana pyruvate kinase; Potency, µM (series often up to 57.5 µM), most hits filed as inhibitors; Q27686; 0.37% of 290,000 active; purified LmPK, Kinase-Glo ATP luminescence, 1 h; AID 1721
Target sequence (Q27686 whole entry, looked up): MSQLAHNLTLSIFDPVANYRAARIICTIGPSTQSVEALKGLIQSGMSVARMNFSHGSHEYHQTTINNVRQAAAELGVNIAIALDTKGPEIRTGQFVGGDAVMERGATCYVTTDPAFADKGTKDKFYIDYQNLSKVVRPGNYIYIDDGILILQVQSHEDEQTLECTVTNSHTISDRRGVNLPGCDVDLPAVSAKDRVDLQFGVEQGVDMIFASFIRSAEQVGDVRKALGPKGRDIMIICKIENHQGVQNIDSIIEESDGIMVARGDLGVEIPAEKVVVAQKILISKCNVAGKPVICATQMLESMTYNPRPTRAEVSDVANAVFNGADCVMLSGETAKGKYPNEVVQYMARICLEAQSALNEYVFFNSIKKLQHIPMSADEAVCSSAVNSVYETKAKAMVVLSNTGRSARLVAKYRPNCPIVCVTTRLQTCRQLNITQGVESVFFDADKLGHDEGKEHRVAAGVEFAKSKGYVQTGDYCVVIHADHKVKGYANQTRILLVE
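Purified LmPK (0.1 nM) converted ADP (0.1 mM) to ATP with PEP (0.5 mM) in imidazole buffer pH 7.2 with KCl and MgCl2, 1 h at room temperature. ATP was read by Kinase-Glo luminescence; data normalized to uninhibited and no-enzyme controls.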
SARS PLpro yeast = blocks SARS-CoV papain-like protease in a yeast assay; S. cerevisiae expressing SARS-CoV PLpro, growth rescue; Potency, µM (titrated, usually from 32.9 µM), most hits filed as activators; 0.19% of 330,000 active; AID 485353; calls by dose curve; also: nearly all actives have a fitted effect of over 55% in size
NS1 inh = blocks influenza NS1 protein function; 0.4% of 270,000 active; Potency, µM (series often up to 46.1 µM); AID 2326; calls by dose curve; also: actives are rising curves; nearly all actives have a fitted effect of over 50% in size
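Growth recovery, yeast-based: influenza A NS1 expressed in S. cerevisiae causes slow growth, and suppressors are detected by OD600. The parent strain without NS1 is used as positive control.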
CHX counter = counter-screen for Shiga toxin inhibitors: cycloheximide protein synthesis inhibition | max response, % | 12% of 300,000 active | cell reporter, cycloheximide protein synthesis inhibition counterscreen; in the data active = max response mostly above about 13%, no sharp cut-off; inactive = mostly below about 14%; also: read at 38.3 µM for the half of the compounds with a filed dose
Of the large screens only hits and unclear results are named; the others gave an inactive call. Unless noted, calls follow the shape of the dose curve; as a rule, active = well fitted curve in the direction sought with a large enough effect; inconclusive = small, poorly fitted or top-dose-only effect, or another doubt; inactive = no such curve, though single readings can be large; an effect the other way counts as inactive or inconclusive.

COc1ccc(Nc2oc(-c3ccccc3)nc2C#N)cc1	Shiga toxin inh 70, CHX counter 14
COc1cc2nc(N(CCN(C)C)C(=O)c3ccc(S(=O)(=O)N(C)CC4CCCO4)cc3)sc2cc1OC (configuration not stated)	none
CCCOc1cccc(-c2nc3ccccc3c(=O)o2)c1	Shiga toxin inh 79, CHX counter 51
COc1cccc(NC(=O)CCNC(=O)c2ccccc2Cl)c1	none (no result: NS1 inh)
CSc1nc(N)nc(SCC(=O)OC(C)C)c1C#N	none
COc1cccc(-n2nnnc2SCC(=O)Nc2ccc3c(c2)OCCO3)c1	none
COc1cccc(-c2nc(N)nc(SC)c2C#N)c1	CHX counter 13.7
CCN(CC)C(=O)Cn1nnc2sc(-c3ccccc3)cc2c1=O	none (no result: Shiga toxin inh, LmPK inhibitor, SARS PLpro yeast, NS1 inh, CHX counter)
CC[C@@]1(c2cccc(C)c2)C(=O)N(C(=O)OC)N1C(=O)OC	none
CCOC(=O)Nc1nnc(CCc2ccccc2)s1	none
Cc1ccc(NC(=O)CCSc2nnc3ccccn23)cc1	none
CCN(CC)C(=O)COC(=O)c1cc(-c2ccc(OC)cc2)nc2ccccc12	CHX counter 23
COc1cc(Br)cc2cc(C(=O)N3CCOCC3)c(=O)oc12	none
COc1ccc2nc(N(Cc3cccnc3)C(=O)COc3ccccc3)sc2c1	none (no result: Shiga toxin inh, LmPK inhibitor, SARS PLpro yeast, NS1 inh, CHX counter)
O=C(N/N=C\c1cc([N+](=O)[O-])ccc1N1CCCC1)c1ccccn1	Shiga toxin inh 48, CHX counter 22
Cc1cccc(NC(=O)c2cnc3sccn3c2=O)c1	Shiga toxin inh 77, CHX counter 56
C/C(=N\NC(=O)C1(C)CC1(Br)Br)c1ccc(NC(=O)c2ccc(C)o2)cc1 (configuration not stated)	Shiga toxin inh 54, CHX counter 24
CCCNc1ncccc1C(N)=O	none
Cc1ccc(C(=O)/C=C/NCc2ccc(F)cc2)cc1	Shiga toxin inh 93, CHX counter 48
CCOc1ccc2nc(NC(=O)CSc3nc(SC)ns3)sc2c1	Shiga toxin inh 70, CHX counter 55
O=C(CC1SCCNC1=O)NCc1ccccc1 (configuration not stated)	none (no result: Shiga toxin inh, LmPK inhibitor, SARS PLpro yeast, NS1 inh, CHX counter)
Cc1cc(=O)[nH]c(N/N=C/c2ccc(C)o2)n1	SARS PLpro yeast inconclusive
O=C(c1ccc2nc(N3CCCCC3)sc2c1)N1CCN(Cc2ccc3c(c2)OCO3)CC1	Shiga toxin inh active, CHX counter 30
CCc1nn(CC(=O)N2CCCCCC2)c(=O)c2cc3ccccc3n12	none
CNc1cc([N+](=O)[O-])ccc1OCc1ccccc1	Shiga toxin inh 90, CHX counter 27
Cc1ccnc(-n2c(C)nc3ccccc3c2=O)c1	CHX counter 12
O=C(Nc1nc2ccccc2[nH]1)c1cc(F)cc(F)c1	Shiga toxin inh 67, CHX counter 67
CCOC(=O)c1ccc(NC(=O)CSc2nc(SC)ns2)cc1	Shiga toxin inh 60, CHX counter 48 (no result: SARS PLpro yeast)
O=C(Nc1nc2ccccc2[nH]1)c1cccc(S(=O)(=O)N2CCOCC2)c1	Shiga toxin inh 42, CHX counter 39
CCOC(=O)c1cc(C)n(CCc2ccccc2)c1C	CHX counter 22
COc1ccc(C(=O)n2c(-c3ccco3)nc3ccccc32)cc1	CHX counter 31
O=C(Nc1ccc(F)cc1)C1CCCCC1	none
CC(C)=CC(=O)Nc1nnc(-c2ccccc2)s1	Shiga toxin inh 14, CHX counter 46
O=C1C2C3C=CC(CC3)C2C(=O)N1/N=C/c1ccco1 (configuration not stated)	CHX counter 16.5 (no result: NS1 inh)
C/C(=N\N1CCN(Cc2ccccc2)CC1)c1ccco1	Shiga toxin inh 53
C/C(=N\N1CCN(c2ccccc2)CC1)c1ccncc1	Shiga toxin inh 46, CHX counter 22
Nc1c(C(=O)O)cnn1-c1ccc([N+](=O)[O-])cc1	none
O=C(NC(=S)NC1CCN(Cc2ccccc2)CC1)c1ccc(F)cc1	none
CN(C)Cc1c(-c2ccc(Cl)cc2)nc2ccccn12	Shiga toxin inh 126, CHX counter 45
O=C(NCc1cccs1)c1nn2cccnc2c1Cl	CHX counter 22
C/C(=N\N1CCN(c2ccccc2)CC1)c1cccs1	none
CC[C@H](C)[C@H](NC(=O)[C@H](CCC(=O)O)NC(=O)CNC(=O)[C@@H](NC(=O)[C@@H]1CCCN1C(=O)[C@@H](NC(=O)[C@@H]1CCCN1C(=O)[C@@H]1CCCN1C(=O)[C@H](CC(N)=O)NC(=O)[C@H](CC(N)=O)NC(=O)[C@@H](NC(=O)[C@H](CCSC)NC(=O)[C@H](Cc1c[nH]c2ccccc12)NC(=O)CNC(=O)[C@@H](NC(=O)[C@H](CCC(N)=O)NC(=O)[C@@H](N)CCC(=O)O)[C@@H](C)CC)[C@@H](C)O)[C@@H](C)CC)C(C)C)C(=O)O	none (no result: Tb PYK inh, LmPK inhibitor, SARS PLpro yeast, NS1 inh)
O=C(N/N=C\c1cccc(Cl)c1)c1n[nH]c2c1CCCC2	Shiga toxin inh 78.4, CHX counter 58.6
CN(C)c1cccc(C(=O)NCc2ccc(Cl)cc2)c1	Shiga toxin inh 71, CHX counter 27
S=C(NCC1CCCO1)Nc1ccc(Cl)c(Cl)c1 (configuration not stated)	Shiga toxin inh 49.6
COc1ccc(/C=N/NC(=O)c2ccc(COc3cccc4cccnc34)cc2)cc1OC	none
COc1ccc(C)cc1-n1nnnc1SCC1CCCO1 (configuration not stated)	none
O=C(CSc1nc2nc3c(cc2c(=O)n1-c1ccccc1)CCCC3)Nc1ccccc1	none
COc1ccc(C(=O)c2nc3c(n2O)CCCCC3)cc1	CHX counter 48
COc1ccccc1-c1cccc([C@@H]2C[C@H]3[C@H](CON3C)CN2C)c1	none (no result: Shiga toxin inh, LmPK inhibitor, SARS PLpro yeast, NS1 inh, CHX counter)
O=C(CCc1ccccc1)NCCc1ccc(F)cc1	CHX counter 27.2
O=C(Nc1ccc(Cl)cc1)c1nc[nH]c1C(=O)NCCCCNC(=O)c1[nH]cnc1C(=O)Nc1ccc(Cl)cc1	none (no result: Shiga toxin inh, LmPK inhibitor, NS1 inh, CHX counter)
COc1ccc(-n2nc(C(=O)NCC(=O)N3CCN(c4ccccc4F)CC3)c3ccccc3c2=O)cc1	none
COc1ccc(-c2coc3cc(OC)cc(O)c3c2=O)cc1	Shiga toxin inh 51, CHX counter 52
CC(=O)Nc1cccc(C(=O)Nc2cccc(S(=O)(=O)NCc3ccco3)c2)c1	none (no result: Shiga toxin inh, LmPK inhibitor, NS1 inh, CHX counter)
CN1CCN(C(=O)COc2ccc3ccccc3c2)CC1	Shiga toxin inh 31.2, CHX counter 14.3
COCC(=O)n1nc(-c2ccccc2)nc1NCc1ccc(N(C)C)cc1	Shiga toxin inh 64.9, CHX counter 37.8
CNC(=S)N/N=C/c1c2ccccc2c(Cl)c2ccccc12	Shiga toxin inh 87, CHX counter 27
CC(C)=C1SC(N2CCCCC2)=NC1=O	none
CN(C)c1ccc(NC(=S)NCC2CCCO2)cc1 (configuration not stated)	Shiga toxin inh 38.6, CHX counter 41.7
COCC(=O)Nc1ccc(-c2cn3cccnc3n2)cc1	CHX counter 27
O=C(CCNC(=O)c1ccccc1Cl)Nc1nc(-c2ccccc2Cl)cs1	CHX counter 22
NS(=O)(=O)c1ccc(-c2ccc(/C=C3\C(=O)Nc4ccccc43)o2)cc1	none (no result: Tb PYK inh)
CC1C(=O)N2CCCc3cc(NC(=O)C(=O)NCc4cccnc4)cc1c32 (configuration not stated)	none (no result: Shiga toxin inh, LmPK inhibitor, NS1 inh, CHX counter)
O=C(COc1ccc2ccccc2c1)Nc1ccccc1C(=O)O	CHX counter 20
CCN1CCN(c2cc(C)c3cc(NC(=S)N4CC(C)CC(C)C4)ccc3n2)CC1 (configuration not stated)	none
COc1ccc(CC2=C(O)c3ccccc3C(=O)C2=O)cc1	none
